Compound activity as filed in PubChem.
Dicer processing = inhibitors of human Dicer processing of pre-microRNA | Q9UPY3 | cat-ELCCA pre-miR-21 Dicer processing, chemiluminescence; stronger effect = higher value | z-score at 25 µM | 47,000 tested, 6% active | AID 1347074; in the data active = z-score above about 3, passing the limit was not always enough;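 note: higher signal means more uncleaved substrate so more Dicer inhibition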
Hits are given with their value; 0 = inactive. Shown is part of a subset that was picked to be rich in hits.

SMILES	Dicer processing
COc1ccc(Cl)cc1NC(=O)CC(C)(C)CC(=O)O	0
CCCCNS(=O)(=O)c1cc(-c2nnc3c4ccccc4c(C)nn23)ccc1C	0
O/N=C/C1=C(Cl)c2cc(Cl)ccc2SC1	0
CCS(=O)(=O)Nc1c(C)n(C)n(-c2ccccc2)c1=O	0
COc1ccc(-c2nc3n(n2)C(c2ccc(OC)c(OC)c2)C2=C(CCCC2=O)N3)cc1OC (configuration not stated)	0
Cn1c(SCc2cc(=O)oc3cc(O)ccc23)nnc1C(F)(F)F	0
COc1ccc(C2c3c(oc4ccccc4c3=O)C(=O)N2c2nnc(C(C)C)s2)cc1 (configuration not stated)	0
COC(=O)c1scc2c(OC)cc(C(F)(F)F)nc12	0
CSC1=N/C(=C\c2ccc(Cl)cc2)C(=O)N1N(C)C	0
CC1CN(c2ncc(C(=O)OCc3ccccc3)c(C(F)(F)F)n2)CC(C)O1 (configuration not stated)	0
CCOc1ccc2c(c1)CN(c1cc(C)ccc1C)CO2	0
CCCCNC(=O)Oc1ccc(C2=NCCS2)cc1	0
O=C(O)COCC(=O)Nc1nnc(C2CC2)s1	0
CCOC(=O)c1c(C)n(-c2ccccc2)c2ccc(OC)cc12	0
O=C(Nc1cc(Cl)ccc1O)c1cccs1	0
O=C(NCCCN1CCN(Cc2ccccc2)CC1)c1cn2cc(C(F)(F)F)cc(Cl)c2n1	0
CN(C)c1nc(C(=O)O)nc(N2CCOCC2)n1	3.4
O=C(O)c1ccccc1C(=O)c1ccc(-c2ccccc2)cc1	0
O=C(Cn1nnc2sc3c(c2c1=O)CCCC3)Nc1ccc(Br)cc1	0
Oc1ccc(Cl)cc1-c1ccnc2cc(-c3ccccc3)nn12	9.3
CC1CCc2c(sc3nnn(CC(=O)Nc4ccc(Br)cc4)c(=O)c23)C1 (configuration not stated)	0
CCOC(=O)c1sc(N/N=C2\CCCc3ccccc32)nc1C	0
Fc1ccc(Cc2cnc(Nc3ccc(F)cc3)s2)cc1	0
Cc1ccc(O)c(C2=NN3C(C2)c2ccccc2OC3c2cccnc2)c1 (configuration not stated)	0
CCOC(=O)/C(=C\Nc1cc(C(F)(F)F)cc(C(F)(F)F)c1)[N+](=O)[O-]	0
SMILES	Dicer processing
O=C1CSCC(=O)N1c1ccccc1N1CCOCC1	0
C=CCn1c(SCC(=O)NC(=O)NC)nnc1-c1ccncc1	0
O=C(CC1SC(=Nc2ccc(O)cc2)NC1=O)Nc1ccc(Br)cc1 (configuration not stated)	3.8
Cc1ccccc1Cn1c(SC(C)C(=O)O)nc2c1c(=O)n(C)c(=O)n2C (configuration not stated)	0
Cc1cc(Cl)ccc1OC(C)C(=O)Nc1sc2c(c1C(N)=O)CCCC2 (configuration not stated)	0
S=c1[nH]nc(-c2cccc3ccccc23)n1Cc1ccco1	0
Nc1[nH]c(=S)[nH]c(=O)c1C(c1ccc(Cl)cc1Cl)c1c(N)[nH]c(=S)[nH]c1=O	3.4
NN/C(N)=N/C(N)=Nc1ccccc1F	0
CCn1c(SC)nc2ccccc2c1=O	0
Cc1ccc(CSc2nnc(CCN)o2)cc1	0
Clc1ccc2c(c1)c(-c1ccccc1)nc1nnnn12	0
CCc1c(C)nc(SCc2ccc(C)cc2)c(C#N)c1C	0
Cn1c(=O)oc2cc(S(=O)(=O)N(CCO)CCO)ccc21	0
CN(C)CCN1C(=O)C(O)=C(C(=O)c2cccs2)C1c1ccncc1 (configuration not stated)	4.1
Cn1nc(C(F)(F)F)c(-c2cccc(C(F)(F)F)c2)c1NC(=O)c1ccccc1	0
Cc1cccc(C)c1C(=O)NC(=O)Nc1c(F)cc(F)cc1F	56
O=C(O)CCC(=O)Nc1cc2c(cc1Br)OCCO2	0
COc1cccc(/C=N/NC(=O)C2CCCN(C(=S)NNC3CC4C=CC3C4)CC2)c1O (configuration not stated)	3.7
NNC(=O)C1CCC(c2ccc(Cl)cc2)CC1 (configuration not stated)	0
C=CCOc1ccc(/C(O)=C2/C(=O)C(=O)N(CCOC)C23C(=O)N(CC)c2ccccc23)cc1 (configuration not stated)	0
O=C(NCc1ccc(F)cc1)c1nn2c(c1Cl)NC(c1ccco1)CC2C(F)(F)F (configuration not stated)	5.1
C=CCOc1ccc(C2CC(=O)Nc3n[nH]c(-c4ccc(Cl)cc4)c32)cc1OC (configuration not stated)	0
COc1ccc(-c2nnc3c4ccccc4c(C)nn23)cc1S(=O)(=O)NC(C)(C)CO	0
Fc1ccc(Cn2nnc(-c3ccccc3Cl)n2)cc1	0
O=C1N/C(=N/N=C\c2[nH]ncc2Br)SC1c1ccccc1 (configuration not stated)	3.4
SMILES	Dicer processing
O=C1CCC(=O)N1CNc1c(F)cccc1F	0
CC(C)OC(=O)c1cccc(C(=O)OC(C)C)n1	0
CC1CCN(S(=O)(=O)c2ccc3[nH]c(=O)[nH]c3c2)CC1	0
O=C(CSc1nnnn1-c1ccccc1)N1CCN(S(=O)(=O)c2ccccc2)C1	0
CC1COC(c2cccc([N+](=O)[O-])c2)N1 (configuration not stated)	0
O=C1NCCN1CCNS(=O)(=O)c1ccc(S(=O)(=O)c2ccccc2)s1	0
Cn1c(=O)c(Nc2ccccc2)c2c3c(cccc31)C(=O)c1ccccc1-2	3.31
Cc1ccc(N2C(=O)c3oc4ccccc4c(=O)c3C2c2ccc(Br)cc2)nc1 (configuration not stated)	0
COc1ccc(C2CC(=O)C3=C(C2)Nc2ccccc2NC3c2ccc(N(C)C)cc2)cc1 (configuration not stated)	0
CC(C)c1ccc(C2CN=NC23CSc2ccccc2C3=O)cc1 (configuration not stated)	0
